From PubChem BioAssay
Marburg entry inh = qHTS for inhibitors of binding or entry into cells for Marburg Virus. 300,000 tested, 1.8% active. AID 540276, 2011. Marburg virus pseudotyped entry inhibition, cell reporter. Potency, µM (highest dose often 37.8 µM), most hits filed as inhibitors; calls by dose curve; tested in HEK293 cells
HCV inh = qHTS Assay for Inhibitors of Hepatitis C Virus (HCV); 340,000 tested, 3.4% active; Huh7.5.1 HCVcc-Cre infection, luciferase reporter, 44 h; AID 651820, 2012; Potency, µM (top dose mostly 41.8 µM), most hits filed as inhibitors; active means well fitted inhibition curve with a large enough effect; inconclusive means small, poorly fitted or top-dose-only effect, or another doubt; inactive means no such curve, though single readings can be large or run the other way
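Whole-lifecycle infectious HCVcc-Cre system; cells 1,000/well, compound then virus (~0.5 moi) added 4 h after plating, 44 h culture. Luciferase read 15 sec following 15 min substrate incubation, room temp.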
LASV entry inh = qHTS for Inhibitors of binding or entry into cells for Lassa Virus; Lassa virus pseudotype entry inhibition, cell reporter; 300,000 tested, 1.2% active; Potency, µM (series often up to 37.9 µM), hits mostly inhibitors; calls by dose curve; tested in HEK293 cells; further: nearly all actives have a fitted effect of over 50% in size
FMDV inh = High Throughput Screening for Foot and Mouth Disease Virus Antivirals. FMDV antiviral cell-based qHTS. Potency, µM (series often up to 57.9 µM), actives largely listed as inhibitors. 410,000 tested, 1.2% active. AID 1159524, 2015; calls by dose curve; tested in HEK293T cells; further: read-out not given here; nearly all actives have a fitted effect of over 45% in size
HCMV antiviral = qHTS Assay for inhibitors of the human cytomegalovirus (HCMV); HFF cells, HCMV-luciferase reporter, 72 h; active compounds read low; activity change, negative = inhibition, % at 57.5 µM; 410,000 tested, 4.5% active; AID 1259415, 2018; in the data active means activity change below about -60%; inconclusive means no clear call, values can overlap the other calls; inactive means above about -39%
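Inhibition of viral replication was scored as loss of reporter luminescence in HFFs infected with HCMV-luciferase (MOI 1 PFU/cell) for 72 h; compounds tested at 2 doses, normalized to buffer and Salinomycin controls.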
Large screens that a line does not name were inactive. Shown are actives, neighbours in structure and some others; about 7.9% of the full set was active somewhere.

COc1ccc(-n2c(=S)[nH]c3cc(C(=O)Nc4ccccc4OC)ccc3c2=O)cc1	none (no result: FMDV inh)
O=C(CNC(=O)c1ccccc1F)NCc1cccnc1	HCV inh inconclusive, FMDV inh inconclusive
COc1ccc(NC(=S)N(CCc2c(C)[nH]c3ccccc23)Cc2ccco2)cc1	Marburg entry inh 13µM, LASV entry inh inconclusive, HCMV antiviral inconclusive
COCCCNCCCOc1ccc(Cl)cc1C(C)(C)C	Marburg entry inh inconclusive, HCV inh 7.1µM, LASV entry inh inconclusive, FMDV inh inconclusive
O=C(C(Cc1ccccc1)N1C(=O)c2ccccc2C1=O)N1c2ccccc2CCc2ccccc21 (configuration not stated)	Marburg entry inh inconclusive, HCV inh 10µM, LASV entry inh inconclusive, HCMV antiviral -66.4
Cc1ccc(NC(=O)C2COc3ccccc3O2)cc1S(=O)(=O)N1CCCCC1 (configuration not stated)	HCV inh 11µM, FMDV inh inconclusive, HCMV antiviral inconclusive (no result: Marburg entry inh, LASV entry inh)
Cc1cc(C)c(C(=O)N2CCCC(N3CCN(c4cccc(C(F)(F)F)c4)CC3)C2)o1 (configuration not stated)	HCV inh 11µM, FMDV inh inconclusive (no result: Marburg entry inh, LASV entry inh)
CCCCCn1c(SCc2ccncc2)nc2cc(C(=O)NCc3ccco3)ccc2c1=O	HCV inh 14µM, FMDV inh inconclusive
Cc1ccc(-c2nc(=S)c3c(n2Cc2ccco2)CCCC3)cc1	none
COC(=O)c1c(Cc2ccccc2Cl)c[nH]c1C	Marburg entry inh inconclusive, HCMV antiviral -67.2
CCn1cc(C(=O)NCCCN(CC(C)C)CC(C)C)c(=O)c2cc(S(=O)(=O)N3CCc4ccccc4C3)ccc21	none (no result: HCV inh)
CCOc1ccc(-c2nc(-c3ccccc3)c(-c3ccccc3)[nH]2)cc1OCC	Marburg entry inh inconclusive, HCMV antiviral inconclusive (no result: HCV inh)
O=C(Nc1ccc(N2CCOCC2)cc1)Nc1ccc2nc(-c3ccco3)c(-c3ccco3)nc2c1	Marburg entry inh inconclusive, HCV inh 6.31µM, HCMV antiviral -60.4
O=[N+]([O-])c1cccc(S(=O)(=O)NCc2ccncc2)c1	HCV inh 13µM, FMDV inh inconclusive, HCMV antiviral inconclusive
CC(C)CCNC(=O)C1CC2Cn3c(nc4cc(Cl)c(Cl)cc43)C2N1C (configuration not stated)	HCV inh inconclusive, FMDV inh inconclusive (no result: Marburg entry inh, LASV entry inh)
Cc1cc(C)c(NC(=O)C(=O)NCC(c2cccnc2)N2CCN(Cc3ccccc3)CC2)c(C)c1 (configuration not stated)	FMDV inh inconclusive (no result: Marburg entry inh, HCV inh)
O=C1C2CCCCN2C(=O)N1CCCCN1CCN(c2cccc(C(F)(F)F)c2)CC1 (configuration not stated)	HCV inh inconclusive
CCOC(=O)c1ccccc1NC(=O)CN(c1cc(C(F)(F)F)ccc1Cl)S(C)(=O)=O	Marburg entry inh inconclusive, FMDV inh inconclusive (no result: HCV inh)
COc1ccc(C(=O)c2c(C(F)(F)F)oc3c2C(=O)c2ccccc2C3=O)cc1OC	Marburg entry inh 2.82µM, HCV inh inconclusive, LASV entry inh 2.51µM, FMDV inh 10µM, HCMV antiviral -103.2
CCN(CC)CCCN=C1N[C@@H](c2cccc(C(F)(F)F)c2)C(C(=O)OC)=C(C)N1CC	HCV inh 10µM, HCMV antiviral inconclusive (no result: Marburg entry inh, LASV entry inh)
COc1ccc(S(=O)(=O)NCc2cccnc2)cc1C(=O)NC1CCCCC1	none (no result: HCV inh)
CCCOc1ccc(NC(=O)CCC(=O)NC(C)c2ccccc2)cc1 (configuration not stated)	none (no result: Marburg entry inh, LASV entry inh)
Cc1cc(C)c(S(=O)(=O)/N=C2\C=C(NS(=O)(=O)c3ccccc3)C(=O)c3ccccc32)c(C)c1	Marburg entry inh inconclusive
CC12CCC(=O)C=C1CCC1C2CCC2(C)C1CC1C3C(=O)N(Cc4ccccc4)C(=O)C3CC(=O)C12 (configuration not stated)	Marburg entry inh inconclusive, HCV inh inconclusive
CCC(C)n1c(C)nc2c(c1=O)c1nc3ccccc3nc1n2CCC1=CCCCC1 (configuration not stated)	HCMV antiviral -88.4
O=C(Nc1ccc(C(F)(F)F)cc1)c1cnc(N2CCN(c3ccccn3)CC2)c2ccccc12	FMDV inh 7.1µM
CC1CCN(C(=O)CCNS(=O)(=O)c2ccc(Cl)cc2)CC1	none
CCOc1ccc(-c2cc(CCCC(=O)NCCc3ccc(Cl)cc3)no2)cc1	Marburg entry inh inconclusive (no result: HCV inh)
COc1ncc2nc(-c3cn(C)c4ccccc34)c(=O)n(C)c2n1	none (no result: Marburg entry inh, HCV inh, LASV entry inh, HCMV antiviral)
CCCNC(=O)c1nnsc1S(=O)c1ccc(Cl)cc1 (configuration not stated)	Marburg entry inh inconclusive, HCV inh inconclusive, LASV entry inh inconclusive, FMDV inh 35.5µM, HCMV antiviral -101.5
COc1ccc(-n2cccc2/C=C/[N+](=O)[O-])cc1	Marburg entry inh inconclusive, HCV inh inconclusive, LASV entry inh inconclusive, FMDV inh 28µM, HCMV antiviral -102
O=C(O)CCCCCC[C@@H]1C(=O)NC(=O)N1CC[C@@H](O)C1CCCCC1	none (no result: HCV inh, LASV entry inh, FMDV inh, HCMV antiviral)
Cc1cc(F)ccc1Oc1cc(NN2CCCCC2)c([N+](=O)[O-])cc1[N+](=O)[O-]	none (no result: Marburg entry inh, LASV entry inh)
